# Results filed as inconclusive are left out. Values without a mark were called inactive. The source made the active and inactive calls. Calls come from the whole dose curve; as a rule, active = well fitted inhibition curve with a large enough effect; inconclusive = small, poorly fitted or top-dose-only effect; inactive = no such curve, though single readings can be large or run the other way.
# Experiment: qHTS Screen of the MIPE 4.0 Collection Against Ewings Sarcoma (RDES) (AID 1259252); note: nearly all actives have a fitted effect of over 35% in size;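 for viability (percent of control): 100% = DMSO-treated cells and 0% = medium-only wells without cells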
# Conditions: RD-ES Ewing sarcoma viability, CellTiter-Glo, 48 h; series mostly up to 45.8 µM; viability (percent of control): at the top concentration
# Method in brief: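 CellTiter-Glo luminescence after 48 h compound exposure (titration) gave viability; percent activity used DMSO-treated cells as no inhibition and medium-only wells as full inhibition. Cells grown in RPMI/5% FBS, dosed 4 h post-seeding.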
# Potency is the fitted concentration of half-maximal effect.
SMILES,Potency,viability (percent of control)
COc1cc2c(NC3CCN(C(C)C)CC3)nc(C3CCCCC3)nc2cc1OCCCN1CCCC1,7430 nM (active),
Cc1cc(N2CCOCC2)cc2[nH]c(-c3c(NC[C@@H](O)c4cccc(Cl)c4)cc[nH]c3=O)nc12,118 nM (active),
CNC(=O)c1ccc(-c2cnc3ncc(Cc4ccc5ncccc5c4)n3n2)cc1F,,128%
C=CC(=O)Nc1cccc(Oc2nc(Nc3ccc(N4CCN(C)CC4)cc3)ncc2Cl)c1,2350 nM (active),
O=C(Cc1ccc(-c2ccc(OCCN3CCOCC3)cc2)cn1)NCc1ccccc1,23.5 nM (active),
Clc1cccc(-n2nnnc2NCc2ccccc2Oc2ccccn2)c1Cl,,125%
COc1cccc2c(NCc3ccccc3)nc(-n3c(N)nc4ccccc43)nc12,8330 nM (active),
Nc1ncnc2c1c(-c1cccc(OCc3ccccc3)c1)cn2C1CC(CN2CCCC2)C1 (stereo not given),23500 nM (active),
Cc1c(CN2CCN(S(C)(=O)=O)CC2)sc2c(N3CCOCC3)nc(-c3cnc(N)nc3)nc12,59 nM (active),
O=C1CCC[C@@H]2[C@H]3CCC[N+]4([O-])CCC[C@@H](CN12)[C@@H]34 (stereo not given in full),,117%
NC(=O)c1cccc2cn(-c3ccc([C@@H]4CCCNC4)cc3)nc12,1870 nM (active),
COc1cccc(Nc2c(C(N)=O)cnc3c(C)cc(S(=O)(=O)c4cccc(C(=O)N(C)C)c4)cc23)c1,,105% [at 23.2 µM]
O=c1c2ccccc2nc2n1CCc1c-2[nH]c2ccccc12,,120%
COC(=O)C1=C(C)NC(C)=C(C(=O)OCCN2CCN(C(c3ccccc3)c3ccccc3)CC2)C1c1cccc([N+](=O)[O-])c1 (stereo not given),,120%
CN(C)Cc1c(C(=O)NCCOc2ccc(C(=O)NO)cc2)oc2ccccc12,1050 nM (active),
CCN(CC)CCNC(=O)c1ccc2nc(-c3ccccc3)c(-c3ccc(CN4CCC(n5c(=O)[nH]c6ccccc65)CC4)cc3)nc2c1,23500 nM (active),
COc1ccc2c(OCc3nnc4ccc(-c5ccccc5)nn34)ccnc2c1,,131%
Nc1ncnc2c1c(-c1cnc3[nH]ccc3c1)nn2C1CCCC1,469 nM (active),

SMILES,Potency,viability (percent of control)
CC(C)c1cc(-c2n[nH]c(=O)n2-c2ccc3c(ccn3C)c2)c(O)cc1O,105 nM (active),
COc1cc2c(cc1-c1c(C)noc1C)ncc1[nH]c(=O)n([C@H](C)c3ccccn3)c12,6620 nM (active),
COc1cc(Nc2ncc(F)c(Nc3ccc4c(n3)N(COP(=O)(O)O)C(=O)C(C)(C)O4)n2)cc(OC)c1OC,11800 nM (active),
CC[C@@]1(O)C(=O)OCc2c1cc1n(c2=O)Cc2cc3cc(O)ccc3nc2-1,13.2 nM (active),
Cc1ccc2nc(NC(=O)CSc3nc4c(c(=O)n3-c3ccccc3)SCC4)sc2c1,18700 nM (active),
CN1CCN(Cc2ccc(NC(=O)Nc3ccc(Oc4cc(NC(=O)C5CC5)ncn4)cc3)cc2C(F)(F)F)CC1,372 nM (active),
COc1ccc(C(=O)CC2(O)C(=O)Nc3c(Cl)ccc(Cl)c32)cc1 (stereo not given),2350 nM (active),
CN1CC[C@@H](c2c(O)cc(O)c3c(=O)cc(-c4ccccc4Cl)oc23)[C@@H](O)C1,148 nM (active),
CC1(C)CC(=O)c2c(C(F)(F)F)nn(-c3ccc(C(N)=O)c(NC4CCC(OC(=O)CN)CC4)c3)c2C1 (stereo not given),166 nM (active),
COC(=O)[C@]12CCC(C)(C)C[C@@H]1[C@@H]1C(=O)C=C3[C@@]4(C)C=C(C#N)C(=O)C(C)(C)[C@@H]4CC[C@@]3(C)[C@]1(C)CC2,372 nM (active),
O=C(CCCCCCC(=O)Nc1ccc([C@H]2O[C@@H](CSc3nc(-c4ccccc4)c(-c4ccccc4)o3)C[C@@H](c3ccc(CO)cc3)O2)cc1)NO,7430 nM (active),
COc1cccc(-c2ccc(NC(=O)C3=C(C(=O)O)CCC3)c(F)c2)c1,14800 nM (active),
CC(C)(O)CCc1ccc(OCc2cc(-c3cccc(OC(F)F)c3)c3ncccc3c2)cc1,,110%
CCc1cc2c(cc1N1CCC(N3CCOCC3)CC1)C(C)(C)c1[nH]c3cc(C#N)ccc3c1C2=O,,99.4%
OCc1ccc(-c2ccc(-c3ccc(CO)s3)o2)s1,52.6 nM (active),
Cc1coc2c1C(=O)C(=O)c1c-2ccc2c1CCCC2(C)C,,125%
COc1ccc(-n2nc(C(N)=O)c3c2C(=O)N(c2ccc(N4CCCCC4=O)cc2)CC3)cc1,,130%

# From PubChem BioAssay (NCATS)
